The panel holds about 83,000 compounds, 20% with a hit somewhere; the sample as a whole holds those more often.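 Results are percent growth after 48 hours of single-concentration exposure. 100 means growth as in untreated cells, lower positive values show inhibition; negative values down to -100 show cell death.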 Unmarked numbers belong to inactive results. Activity calls are given as the source filed them.
Each compound was assayed on M14 melanoma (assay: NCI-60 one-dose screen, 48 h (100 = growth as untreated, 0 = no growth, -100 = all killed)). Conditions: 10 µM unless noted.
Procedure: Growth inhibition of the M14 human tumor cell line is measured as a screen for anti-cancer activity. Cells are grown in 96 well plates and exposed to the test compound for 48 hours. Compounds are tested at a single concentration, which is 10^-5 M for most compounds. The reported endpoint is percent growth (GI% or GIPRCNT), where numbers from 0 - 100% represent growth inhibition, and numbers from -100% - 0 represent cell death. For example, a value of 40 represents 60% growth inhibition. A value of 0 means no net growth occurred over the course of the experiment. A value of -40 indicates 40% of cells at the beginning of the experiment died by the end of the experiment. A value of -100 means all cells are dead at the end of the experiment.
NCI-60 Human Tumor Cell Lines Screen was performed using the standard one-dose NCI protocol, which is described in more detail at https://dtp.cancer.gov/discovery_development/nci-60/default.htm.
Compounds with GIPRCNT values below 10 were considered active. Activity score was based on GIPRCNT using the following formula: […]
Score is 0 for GIPRCNT values of 100 or above, 50 for GIPRCNT values of 0, and 100 for GIPRCNT values of -100.

Row | SMILES | growth
1 | NC(=O)c1cccc(-c2cc(C(N)=O)ccc2Cl)c1 | 16.1%
2 | CC(C)(C)CC(C)(C)Nc1c(-c2ccc3c(c2)OCO3)nc2cnccn12 | 45.9%
3 | Fc1ccc(C2CC(c3cccc(Nc4ccncc4)c3)=NN2c2ccccc2)cc1 (stereo not given) | 98.8%
4 | CCCCCCCCN1C(=O)/C(=c2\sc3n(c2=O)C2C(NN=3)N(CC)C(=O)N2CC)c2ccccc21 (stereo not given) | 95.4%
5 | COc1cc(-c2nc3sccn3c2-c2ccnc(NCCNS(=O)(=O)c3ccc(F)cc3)n2)ccc1F | 9.49% (active)
6 | [2H]C1([2H])NC([2H])([2H])C([2H])([2H])N(c2ccc(Nc3ncc4cc(C(=O)N(C)C)n(C5CCCC5)c4n3)nc2)C1([2H])[2H] | 75.2%
7 | CCOC(=O)N1CCN(CCCCl)CC1 | 101%
8 | O=C(Nc1nc(-c2ccc(Br)cc2)cs1)c1cc(-c2ccc(Br)cc2)nc2ccc(Cl)cc12 | 99.1%
9 | CC(C)[N+](C)(CCOC(COc1ccccc1)COc1ccccc1)C(C)C | 100%
10 | COc1ccccc1C(C[N+](=O)[O-])c1c(-c2ccccc2)[nH]c2cc(C)ccc12 (stereo not given) | 45.6%
11 | O=c1[nH]nc(-c2ccc(Cl)cc2)cc1Cc1cccc([N+](=O)[O-])c1 | 107%
12 | Cn1c(COC(=O)NCCc2ccccn2)nc2c(N3CCOCC3)nc(Cl)nc21 | -59.2% (active)
13 | CCOC(=O)Oc1c(OC)cc(C(=O)O[C@@H]2C[C@@H]3CN4CCc5c([nH]c6cc(OC)ccc56)[C@H]4C[C@@H]3[C@H](C(=O)OC)[C@H]2OC)cc1OC | 72.1%
14 | C=C(C)[C@@H]1CC[C@]2(C(=O)O)CC[C@]3(C)[C@H](CC[C@@H]4[C@@]5(C)C[C@@H](CC#Cc6ccc(Br)cc6)C(=O)C(C)(C)[C@@H]5CC[C@]43C)[C@@H]12 | 5.57% (active)
15 | N/C(=N\N=C\c1cc2ccccc2s1)N/N=C/c1cc2ccccc2s1 | -56.3% (active)
16 | Cc1cccc(Oc2ccc(Nc3ncnc4ccc(NC(=O)CN(C)C)cc34)cc2Cl)c1 | -77.1% (active)
17 | O=C1Nc2ccccc2/C1=C\c1cccc(/C=C2/C(=O)Nc3ccccc32)n1 | -69.2% (active)
18 | COc1ccc(Cn2nc(-c3cc(OC)c(OC)c(OC)c3)c3c2CCc2cnoc2-3)cc1OC | 61.7%
19 | Cn1ncc2c(Nc3ccccc3Cl)nc(Cl)nc21 | 124%
20 | CCCNC(=O)Oc1ccc(/C(=C(\C)c2ccccc2)c2ccc(OCCN3CCCCC3)cc2)cc1 | 14.1%

Row | SMILES | growth
21 | Nc1c(Cl)cc([N+](=O)[O-])cc1Br | 114%
22 | Clc1ccc(N2N=C(c3cccc(Nc4ccncc4)c3)CC2c2ccc3c(c2)OCO3)cc1 (stereo not given) | -52.4% (active)
23 | CC(O)(CO)c1ccccc1 (stereo not given) | 94.6%
24 | CC(=O)Nc1ccc(S(=O)(=O)NC2CCCCC2)cc1 | 101%
25 | Clc1ccc(N2N=C(c3cccc(Nc4ccncc4)c3)CC2c2ccc(Br)cc2)cc1 (stereo not given) | 107%
26 | Nc1nnc(C(=O)c2cnc3n(c2=O)CCCCC3)s1 | 96.7%
27 | COc1ccc(C(=O)c2cc(C)c(OC)c(C)c2)c(OC)c1N(C(=O)C(Cl)Cl)C(=O)C(Cl)Cl | -14.8% (active)
28 | O=C(Nc1ccc2cc3ccc(NC(=O)N4CCCCCC4)cc3nc2c1)N1CCCCCC1 | -66.2% (active)
29 | CS(=O)(=O)c1ccc(-c2cc3c(oc2=O)-c2ccccc2OC3O)cc1 (stereo not given) | 101%
30 | CC(=O)[C@@H]1CC[C@]2(C(=O)n3ccnc3)CC[C@]3(C)[C@H](CC[C@@H]4[C@@]5(C)Cc6c([nH]c7ccccc67)C(C)(C)[C@@H]5CC[C@]43C)[C@@H]12 | 96.1%
31 | N#C/C(=C\c1ccc(Br)cc1)n1nnc2cccc(F)c21 | 10.9%
32 | O=C1Nc2c(ccc(Cl)c2Cl)/C1=C/c1ccc(F)cc1 | 93.9%
33 | COc1cccc(-c2nc3occn3c2-c2ccnc(NCCCNS(=O)(=O)c3cccc(F)c3)n2)c1 | 60.9%
34 | CC(=O)O[C@]1(C(C)=O)CC[C@H]2[C@@H]3C=C(Cl)C4=CC(=O)CC[C@]4(C)[C@H]3CC[C@@]21C | 103%
35 | Nc1c(C(=O)Nc2ccc(Cl)cc2)cc(-c2nc3ccccc3s2)c(=O)n1NS(=O)(=O)c1ccc(Cl)cc1 | 98.2%
36 | COc1cc(Nc2cc(O)c3c(=O)cc(-c4ccccc4)oc3c2)cc(OC)c1 | 28.4%
37 | COc1ccccc1/C=N/NC1=NC2C(N1)N(C)C(=O)N2C (stereo not given) | 99.7%
38 | COc1cc(NCCCN(CC(C)C)C2CCCC2)c2ncccc2c1 | 85.7%
39 | CN(C)c1ccc(-c2c(C#N)c(N)n3nc(N)c(C#N)c3c2C#N)cc1 | 69.1%
40 | O=C1Nc2cc(-c3ccncc3)ccc2/C1=C/c1ccc[nH]1 | 91.9%

Source: PubChem BioAssay (NCI)
